Measured values from PubChem BioAssay AID1159580 (chemical genetic matrix, 2015).
The campaign covered roughly 5,500 compounds. About 2,000 (36%) were called active. Another 18% or so got no clear call; they are omitted. Cut-off read from the data, not from the text of the source: active = normalized growth mostly below about 0.91 (no sharp cut-off); inconclusive = no clear call, values can overlap the other calls; inactive = mostly above about 0.92. The list shows a part of the results.

Experiment: chemical genetic growth profiling, strain panel (AID 1159580);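 note: tested at 20 µM; growth read once vehicle control cultures reached saturation at 30 °C; 1 = growth at the plate median or of vehicle wells; lower values mean less growth of the strain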
Settings: S. cerevisiae deletion strains, growth OD

Measured: normalized growth

CC(=O)O[C@@H]1CC2C(C)(C)C(=O)C3OC3[C@]2(C)C2CC[C@@]3(C)[C@H](c4ccoc4)OC(=O)C4OC43[C@@]21C (some centres undefined)
active: locus YKL085W, strain MDH1 (second series), stronger effect = lower value 1.13 [resistant] | locus YKL085W, strain MDH1, stronger effect = lower value 1.13 [resistant]
inactive: locus YJL187C, strain SWE1 (second series), stronger effect = lower value 1 | locus YJL187C, strain SWE1, stronger effect = lower value 0.993 | locus YJR066W, strain TOR1, stronger effect = lower value 0.942 | locus YKL009W, strain mrt4, stronger effect = lower value 1.08 | locus YKL068W, stronger effect = lower value 1.01 | locus YKL160W, strain elf1, stronger effect = lower value 1 | locus YKL190W, strain CNB1, stronger effect = lower value 1.01 | locus YKR001C, strain vps1, stronger effect = lower value 0.989 | locus YKR026C, strain gcn3, stronger effect = lower value 0.977 | locus YKR091W, strain srl3, stronger effect = lower value 0.982 | locus YLL001W, strain dnm1, stronger effect = lower value 0.991 | locus YLL026W, stronger effect = lower value 0.988 | locus YLL041C, strain sdh2, stronger effect = lower value 0.981 | locus YLR027C, strain aat2, stronger effect = lower value 0.962 | locus YLR039C, strain RIC1, stronger effect = lower value 1.06 | locus YLR058C, strain SHM2, stronger effect = lower value 1.01 | locus YLR102C, strain apc9, stronger effect = lower value 1 | locus YLR113W, strain HOG1, stronger effect = lower value 0.999 | locus YLR221C, strain rsa3, stronger effect = lower value 0.964 | locus YLR258W, strain gsy2, stronger effect = lower value 0.99 | locus YLR262C, strain YPT6 (second series), stronger effect = lower value 0.994 | locus YLR268W, strain sec22, stronger effect = lower value 1.01 | locus YLR320W, strain mms22, stronger effect = lower value 0.966 | locus YLR342W, strain FKS1, stronger effect = lower value 0.985 | locus YLR357W, strain rsc2, stronger effect = lower value 0.953 | locus YLR370C, strain arc18, stronger effect = lower value 0.971 | locus YLR371W, strain rom2, stronger effect = lower value 0.997 | locus YLR384C, strain iki3, stronger effect = lower value 0.993 | locus YLR418C, strain cdc73, stronger effect = lower value 0.979 | locus YML016C, strain PPZ1, stronger effect = lower value 1.01 | locus YML032C, strain rad52, stronger effect = lower value 1.01 | locus YML120C, strain ndi1, stronger effect = lower value 0.992 | locus YML124C, strain tub3, stronger effect = lower value 1 | locus YMR058W, strain fet3, stronger effect = lower value 0.986 | locus YMR078C, strain ctf18, stronger effect = lower value 1.01 | locus YMR125W, strain sto1, stronger effect = lower value 0.999 | locus YMR129W, stronger effect = lower value 0.987 | locus YMR205C, strain PFK2, stronger effect = lower value 0.991 | locus YMR223W, strain ubp8, stronger effect = lower value 0.998 | locus YMR231W, strain pep5, stronger effect = lower value 0.95 | locus YMR307W, strain GAS1, stronger effect = lower value 0.941 | locus YNL067W, strain RPL9B, stronger effect = lower value 0.997 | locus YNL071W, strain lat1, stronger effect = lower value 0.99 | locus YNL183C, strain NPR1, stronger effect = lower value 0.963 | locus YNL209W, strain ssb2, stronger effect = lower value 0.998 | locus YNL233W, strain BNI4, stronger effect = lower value 1.03 | locus YNL248C, strain rpa49, stronger effect = lower value 0.973 | locus YNL250W, strain rad50, stronger effect = lower value 0.983 | locus YNL271C, strain bni1, stronger effect = lower value 1 | locus YNL298W, strain CLA4, stronger effect = lower value 1 | locus YNL307C, strain MCK1, stronger effect = lower value 0.993 | locus YNL322C, strain KRE1 (second series), stronger effect = lower value 0.978 | locus YNL322C, strain KRE1, stronger effect = lower value 1.01 | locus YNR049C, strain mso1, stronger effect = lower value 0.976 | locus YNR052C, strain pop2, stronger effect = lower value 0.996 | locus YOL012C, strain htz1 0.75 | locus YOL147C, strain pex11, stronger effect = lower value 1.01 | locus YOR001W, strain rrp6, stronger effect = lower value 0.97 | locus YOR061W, strain CKA2, stronger effect = lower value 1 | locus YOR069W, strain VPS5, stronger effect = lower value 1 | locus YOR070C, strain gyp1, stronger effect = lower value 0.975 | locus YOR080W, strain dia2, stronger effect = lower value 0.971 | locus YOR083W, strain WHI5, stronger effect = lower value 1.01 | locus YOR106W, strain vam3, stronger effect = lower value 0.994 | locus YOR136W, strain idh2, stronger effect = lower value 0.997 | locus YOR144C, strain elg1, stronger effect = lower value 1.02 | locus YOR184W, strain ser1, stronger effect = lower value 1.01 | locus YOR231W, strain MKK1, stronger effect = lower value 0.986 | locus YOR265W, strain rbl2, stronger effect = lower value 0.981 | locus YOR270C, strain vph1, stronger effect = lower value 0.922 | locus YOR290C, strain snf2, stronger effect = lower value 0.994 | locus YOR316C, strain cot1, stronger effect = lower value 1 | locus YPL051W, strain arl3, stronger effect = lower value 0.986 | locus YPL078C, strain atp4, stronger effect = lower value 0.994 | locus YPL106C, strain sse1, stronger effect = lower value 0.989 | locus YPL240C, strain hsp82, stronger effect = lower value 0.981 | locus YPL256C, strain CLN2, stronger effect = lower value 0.984 | locus YPR119W, strain clb2, stronger effect = lower value 0.996 | locus YPR141C, strain kar3, stronger effect = lower value 1.01 | locus YPR163C, strain tif3, stronger effect = lower value 0.999 | locus YPR167C, strain met16, stronger effect = lower value 0.998 | strain wtn01, stronger effect = lower value 1
